Results filed as inconclusive are left out. A number with no mark means an inactive call. Calls of active or inactive are those of the source. The call rests on the fitted dose curve; in most records, active means well fitted inhibition curve with a large enough effect in the signal ratio in the repeat runs (not every such curve was filed as active); inconclusive means weak or mixed curves, or effect the other way; inactive means no such curve, though single readings can be large or run the other way; the % refers to the signal ratio.
Molecular target: Glucocorticoid receptor (Homo sapiens) (UniProt P04150)
Sequence (P04150 whole entry, looked up): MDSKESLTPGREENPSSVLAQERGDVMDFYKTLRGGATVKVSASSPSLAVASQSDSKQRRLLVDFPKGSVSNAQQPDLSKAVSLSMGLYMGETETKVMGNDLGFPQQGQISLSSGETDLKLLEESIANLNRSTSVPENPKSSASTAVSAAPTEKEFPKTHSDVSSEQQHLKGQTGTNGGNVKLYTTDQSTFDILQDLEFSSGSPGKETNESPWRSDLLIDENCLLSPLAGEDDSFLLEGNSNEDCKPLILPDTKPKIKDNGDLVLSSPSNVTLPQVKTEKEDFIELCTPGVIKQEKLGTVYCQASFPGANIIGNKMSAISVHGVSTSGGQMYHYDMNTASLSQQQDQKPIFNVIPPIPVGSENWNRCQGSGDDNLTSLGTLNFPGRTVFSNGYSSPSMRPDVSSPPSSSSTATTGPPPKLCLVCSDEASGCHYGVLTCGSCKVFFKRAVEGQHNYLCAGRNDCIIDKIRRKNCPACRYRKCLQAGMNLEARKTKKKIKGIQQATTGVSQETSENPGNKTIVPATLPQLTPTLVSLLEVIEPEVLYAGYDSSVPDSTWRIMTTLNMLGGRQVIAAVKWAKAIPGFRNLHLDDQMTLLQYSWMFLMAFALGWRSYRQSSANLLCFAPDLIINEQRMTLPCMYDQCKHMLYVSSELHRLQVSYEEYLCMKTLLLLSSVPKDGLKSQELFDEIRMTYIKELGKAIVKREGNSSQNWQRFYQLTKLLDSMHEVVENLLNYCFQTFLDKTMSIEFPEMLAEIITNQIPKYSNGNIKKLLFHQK
Test: qHTS assay to identify small molecule antagonists of the glucocorticoid receptor (GR) signaling pathway (AID 720692)
Details: GR-bla HeLa, beta-lactamase FRET ratio, dexamethasone-stimulated, 18 h; series mostly up to 58.5 µM; activity change, negative = inhibition: at the top concentration
From the text: U.S. Tox21 Program National Center for Advancing Translational Sciences [NCATS] NIH Chemical Genomics Center [NCGC] U.S. Environmental Protection Agency [EPA] National Institutes of Environmental Health Sciences [NIEHS] National Toxicology Program [NTP] U.S. Food and Drug Administration [FDA] Tox21 Assay Overview: The Glucocorticoid receptor (GR) is one of the members of the nuclear receptor family of ligand-dependent transcription factors. GR plays a critical role in carbohydrate, protein and lipid metabolisms and programmed cell death. CellSensor GR-bla HeLa cell line (Invitrogen) contains a beta-lactamase reporter gene under the control of the glucocorticoid response element stably integrated into HeLa cells, a cervical cancer cell line that expresses glucocorticoid receptor. The activation of the reporter gene under culture conditions can be detected by fluorescence intensity. This cell line has been used to screen the Tox21 10K compound library and to identify the compounds that inhibit the GR signaling.
Tox21 Assay Protocol Summary: The GR-bla HeLa cells were dispensed at 1500 cells/5 ul/well in 1536-well black wall/clear bottom plates using a Multidrop Combi (ThermoFisher Scientific, Waltham, MA) dispenser. After the assay plates were incubated at a 37 C/5% CO2 incubator for 4 hours, 23 nL of compounds dissolved in DMSO, positive controls or DMSO only was transferred to the assay plate by a pintool station (Kalypsys, San Diego, CA), followed by addition of 1 uL of dexamethasone (5 nM, final concentration in the well). The plates were incubated at 37 C for 18 hours. After 1 uL of LiveBLAzerTM B/G FRET substrate was added using a Flying Reagent Dispenser (Aurora Discovery, San Diego, CA), the plates were incubated at room temperature for 2 hours, and fluorescence intensity was measured by an Envision plate reader (PerkinElmer, Shelton, CT).
On the % scale 0 is the no-effect control and ±100 the full control effect; potency means the concentration at half of the fitted maximal effect.

Row | Compound | Potency | activity change, negative = inhibition
1 | C[C@H]1C[C@H]2[C@@H]3CCC4=CC(=O)C=C[C@]4(C)[C@H]3C(=O)C[C@]2(C)[C@@]1(O)C(=O)CO | 2.13 µM (active) | –
2 | C=CCCC(=O)O | – | -9.32%
3 | CC(C#N)(CCC(=O)O)N=NC(C)(C#N)CCC(=O)O (stereo not given) | – | -2.99%
4 | CCCCCC(=O)OCCc1ccccc1 | – | 2.38%
5 | CC(C)C1CCC(O)CC1 (stereo not given) | – | 14.7%
6 | CN(C)CCCN(C)CCCN(C)C | – | 8.72%
7 | Cc1ncc(COP(=O)(O)O)c(C=O)c1O | – | 16.6%
8 | CC1=CCC(O)(C(C)C)CC1 (stereo not given) | – | 12.4%
9 | CCCC[N+](C)(CCCC)CCCC | – | -3.23%
10 | CCN(C=O)CC | – | -7.67% [at 78.9 µM]
11 | Clc1cc(Cl)cc(Cl)c1 | – | -6.18%
12 | Nc1ccncc1N | – | -7.86%
13 | CC(=O)O[C@@]12CO[C@@H]1C[C@H](O)[C@@]1(C)C(=O)[C@H](O)C3=C(C)[C@@H](OC(=O)[C@H](O)[C@@H](NC(=O)OC(C)(C)C)c4ccccc4)C[C@@](O)([C@@H](OC(=O)c4ccccc4)[C@H]21)C3(C)C | 10.7 µM (active) | –
14 | OCCc1ccccn1 | – | -0.616%
15 | CCOc1ccccc1OCC | – | 7.03%
16 | CC(C)=CCC/C(C)=C/C#N | – | 1.11% [at 78.9 µM]
17 | O=C(CO)[C@@H](O)[C@H](O)[C@@H](O)CO | – | 2.73%
18 | CC[C@H]1OC(=O)[C@H](C)[C@@H](O[C@H]2C[C@@](C)(OC)[C@@H](O)[C@H](C)O2)[C@H](C)[C@@H](O[C@@H]2O[C@H](C)C[C@H](N(C)C)[C@H]2O)[C@](C)(OC)C[C@@H](C)C(=O)[C@H](C)[C@@H](O)[C@]1(C)O | – | -2.3% [at 78.9 µM]
19 | Cc1ccc(C(=O)c2ccccc2)cc1 | – | 0.703%
20 | CCCCOC(=O)CCC(C)=O | – | 5.72%

Row | Compound | Potency | activity change, negative = inhibition
21 | CC12CCC(C(=O)C1=O)C2(C)C (stereo not given) | – | 8.57% [at 78.9 µM]
22 | Cc1cccc(C)c1NC(=O)CC12CCCN1CCC2 | – | 13.4%
23 | CCCO[Si](OCCC)(OCCC)OCCC | – | -7.84%
24 | CC(=O)C1CCCCC1=O (stereo not given) | – | -12.7%
25 | NC(CCC(=O)O)C(=O)O (stereo not given) | – | 3.25%
26 | CCN[C@H]1C[C@H](C)S(=O)(=O)c2sc(S(N)(=O)=O)cc21 | – | -8.86%
27 | O=C(O)c1cn(C2CC2)c2cc(N3CCNCC3)c(F)cc2c1=O | – | -0.22% [at 27 µM]
28 | CCOC(=O)c1ccccc1 | – | -4.56%
29 | CCC(=O)OCc1ccccc1 | – | 5.25%
30 | CC(=O)N1C[C@H](O)C[C@H]1C(=O)O | – | 6.54%
31 | C1CCC2(CCCCO2)OC1 | – | -2.38%
32 | C=C(C)C(=O)OCC1CCCO1 (stereo not given) | – | -1.56%
33 | CC(C)NNC(=O)c1ccncc1 | – | 0.988%
34 | CC(COc1ccccc1)NN (stereo not given) | – | -5.27%
35 | O=S(=O)(O)c1cccc2c(S(=O)(=O)O)cccc12 | – | 0.15%
36 | CCN1C=CN(C)C1C (stereo not given) | – | -2.39% [at 78.9 µM]
37 | CC(=O)c1ccc2ccccc2c1 | – | 16%
38 | COc1c(N2CCNC(C)C2)c(F)cc2c(=O)c(C(=O)O)cn(C3CC3)c12 (stereo not given) | – | -2.32%
39 | NCCCC(N)(C(=O)O)C(F)F (stereo not given) | – | -0.118%
40 | C[N+](C)(CCOc1ccccc1)Cc1cccs1 | – | -4.14%

Reference: PubChem BioAssay (Tox21)
